# Glioma ERSR ind: ER stress response induction in glioma; U87-MG GRP78 promoter luciferase reporter, 16 h; Potency, µM, for inactives: at the top dose activation, most hits filed as activators; actives 0.02% (n = 420,000); note: potency is the fitted concentration of half-maximal effect; series mostly up to about 76 µM; % of control where 0% means no effect; nearly all actives have a fitted effect of over 35% in size
#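 Stably transfected U87-MG human glioma cells carrying a GRP78-based luminescent sensor were seeded at 1000 cells/well, pin-dosed with compounds and incubated 16 h. Luciferase reagent was then added, and end-point luminescence was read after 10 min at room temperature.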
# DRD3 agonist: agonists of human D3 dopamine receptor | P35462 | D3R DiscoveRx beta-arrestin cells, luminescence, 90 min | max activation, % | actives 0.58% (n = 410,000); in the data active = max activation above about 30%; note: 0% is about no effect
# Target sequence (P35462 whole entry, looked up): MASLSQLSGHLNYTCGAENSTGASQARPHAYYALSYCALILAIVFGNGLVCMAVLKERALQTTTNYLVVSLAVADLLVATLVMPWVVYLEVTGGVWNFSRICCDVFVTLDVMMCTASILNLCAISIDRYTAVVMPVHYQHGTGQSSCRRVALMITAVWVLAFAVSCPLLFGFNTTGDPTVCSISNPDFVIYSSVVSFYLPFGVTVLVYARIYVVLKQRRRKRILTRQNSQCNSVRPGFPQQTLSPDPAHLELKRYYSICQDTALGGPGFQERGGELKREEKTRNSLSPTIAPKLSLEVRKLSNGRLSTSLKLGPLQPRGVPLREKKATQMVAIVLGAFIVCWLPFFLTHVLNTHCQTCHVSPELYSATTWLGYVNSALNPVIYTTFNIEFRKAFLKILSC
#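 Cells at 1500/well, incubated overnight, then treated with pinned compounds (dopamine as control) for 90 min at 37 degrees C. DiscoveRx reagent added for 30 - 60 minutes at room temperature; luminescence read.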
# Nrf2 ARE act: activators of Nrf2 (ARE) signaling | AREc32 ARE-luciferase reporter (MCF7-derived line), luminescence, 24 h | Potency, µM (series often up to 46.1 µM), inactives show top-dose activation, usual class: activators | actives 0.31% (n = 410,000) | AID 624171; note: potency is the fitted concentration of half-maximal effect; % of control where 0% means no effect; nearly all actives have a fitted effect of over 65% in size
#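 Nrf2 activation is followed as ARE-luciferase induction in the AREc32 line after one day of compound treatment; luminescence is read with Steady-Glo.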
# DRD3 antagonist: D3 dopamine receptor (human) antagonism; D3R cells, DiscoveRx beta-arrestin luminescence, antagonist mode; hits give low values; max response, negative = inhibition, %; actives 2.5% (n = 360,000); AID 652054; in the data active = max response below about -50%; inconclusive = no clear call, values can overlap the other calls; note: % is set by controls: 0 for no effect and ±100 for the full control effect
#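 Cells plated overnight at 1500 cells/well, then exposed to library compounds with dopamine controls for 90 minutes at 37 degrees C. DiscoveRx reagent added for 30–60 minutes at room temperature; luminescence read, quantitative HTS format.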
# * = called active by the depositor; ? = inconclusive; . = no result given; ! = a repeat was not active; [ ] = dose if it differs, or a comment. Shown are actives, neighbours in structure and some others; about 3% of the full set was active somewhere. Unless noted, calls come from the whole dose curve; as a rule, active = well fitted curve in the direction sought with a large enough effect; inconclusive = small, poorly fitted or top-dose-only effect, or another doubt; inactive = no such curve, though single readings can be large; an effect the other way counts as inactive or inconclusive.
SMILES,Glioma ERSR ind,DRD3 agonist,Nrf2 ARE act,DRD3 antagonist
CCCCN(C)CCNC(=O)c1c2c(nc3ccccc13)C(=O)N(C1CCCCC1)C2,-3.0%,-6.4,0.0%,.
Cn1cc(S(=O)(=O)N2CCOCC2)cc1C(=O)Nc1cccc(C#N)c1,1.7%,2.0,7.0%,.
O=[N+]([O-])c1ccc(N2CCCCC2)s1,-0.8%,-6.2,-0.2%,-22.5
Cc1cc(C)cc(NC(=O)c2ccc([N+](=O)[O-])o2)c1,?,0.0,?,?
COC(=O)CSc1nc(N)c(C#N)c(-c2ccco2)c1C#N,-2.5%,4.1,14.1µM*,0.4
CC(C)c1ccc(OCC(O)CN2CCCC2)cc1 (configuration not stated),-3.1%,-12.6,-0.1%[9.22 µM],-7.2
O=C(c1ccco1)N(Cc1cc2cc3c(cc2nc1N1CCOCC1)CCC3)CC1CCCO1 (configuration not stated),-4.0%,.,.,.
Cc1ccc(CN2C3CCCC2CC(NC(=O)c2ccc(F)cc2)C3)cc1 (configuration not stated),-3.9%,-12.7,1.1%,-88.2*
COc1ccc(/C=C/c2ccc3cccc(O)c3n2)c(OC)c1OC,?,-26.3,22.4µM*,0.0
CCN(CC)c1ccc(/C=N/N2CCN(Cc3ccc(C)cc3)CC2)c(O)c1,-2.3%,-67.2,-0.3%,-59.5*
O=C(NS(=O)(=O)c1ccc2c(c1)OCCO2)c1ccccc1,3.4%,2.3,-0.1%,-85.2*
CC(=O)NC(c1ccc(Cl)cc1)c1ccc2cccnc2c1O (configuration not stated),-6.3%,0.8,-1.0%,37.2
Cc1nc(C(=O)NCc2ccccc2)sc1C1(C)CC(c2ccccc2)=NO1 (configuration not stated),-2.7%,-18.2,3.9%,-50.4*
COc1ccc(CCNC(=O)c2cc(C(=O)c3cc(Cl)ccc3O)cn(CCc3ccc(OC)cc3)c2=O)cc1,0.4%,-3.4,-0.5%,40.1
CCOc1ccccc1CNC(=O)Cc1ccc(NC(=O)N2CCCCc3ccccc32)cc1,-0.6%,1.2,-0.1%,.
C[C@]12CCC(=O)C=C1[C@@H]1C[C@@H]1[C@H]1[C@@H]3[C@@H]4C[C@@H]4[C@@]4(CCC(=O)O4)[C@@]3(C)CC[C@@H]12,.,-10.0,.,.
O=C(CN1Cc2ccccc2OC(c2ccsc2)C1)N1CCC(c2nc3ccccc3[nH]2)CC1 (configuration not stated),0.2%,.,.,.
CN=c1scc(C)n1/N=C/c1ccc(O)c(O)c1O,-5.6%,5.7,4.0%,-9.0
COc1cc(/C=C2\CC/C(=C\c3cc(OC)c(O)c(OC)c3)C2=O)cc(OC)c1O,-6.4%,-7.7,-1.0%,-73.6*
CCCc1[nH][nH]c(=O)c1C(c1ccccc1)C(C#N)C#N (configuration not stated),14.4%,0.8,2.5%,-54.7*
COC(=O)C1=C(C)NC(C)=C(C(=O)O[C@H]2CCN(Cc3ccccc3)C2)C1c1cccc([N+](=O)[O-])c1 (some centres not stated),-4.8%,.,.,.
CCc1ccc2c(c1)c(N=NC1=NC(=O)CS1)c(O)n2CC,-3.2%,-22.9,3.9%,-88.1*
O=C(Oc1c(CN2CCOCC2)cc(Cl)c2cccnc12)c1ccccc1,-0.9%,-34.3,29.3%[9.22 µM],?
C=CCn1c(C(C)NC(=O)C(C)(C)C)nc2ccccc21 (configuration not stated),-3.4%,16.5,-0.7%,-52.0*
COc1cc(=O)n2c(c1C(=O)NC(C)c1ccco1)CCN(Cc1ccccc1C(F)(F)F)CC2 (configuration not stated),-3.1%,.,.,.
SMILES,Glioma ERSR ind,DRD3 agonist,Nrf2 ARE act,DRD3 antagonist
COc1c(C(=O)Nc2nnc(C3CC3)s2)csc1Cl,6.6%,2.8,8.91µM*,-7.0
COc1ccccc1N1CCN(C(=O)CSc2nc(-c3ccc(C(C)C)cc3)no2)CC1,-3.5%,15.2,2.4%,.
COc1ccc(OC)c(CN2CCN(CCc3ccccc3)C(CCO)C2)c1 (configuration not stated),-4.4%,-15.4,-0.3%,-55.7*
NCCNCCN,-4.1%,10.8,.,.
CC(C)CC1Nc2ncnc(N3CCN(c4ccccc4)CC3)c2N(Cc2ccc(Cl)cc2)C1=O (configuration not stated),-4.7%,-9.9,0.4%,-23.1
O=C(c1cnn(-c2nccc(-c3ccco3)n2)c1C1CC1)N1CCCCC1c1cccnc1 (configuration not stated),-2.6%,.,.,.
O=C(N/N=C/c1c(Cl)cccc1Cl)c1ccc(F)cc1,-1.7%,-22.1,?,-14.6
Nc1nc(N)c(N=Nc2ccccc2)c(=O)[nH]1,1.3%,-11.5,0.4%,-4.7
Cc1ccc(S(=O)(=O)NNC(=O)C2CCN(Cc3ccccc3)CC2)cc1,-4.0%,-10.4,0.2%,-63.0*
CCN1C(=O)[C@@H]2[C@H](C1=O)[C@@H]1C(=O)Nc3ccccc3C(=O)N1[C@@H]2c1ccc(OC)cc1,-2.5%,35.4*,-0.5%,-6.6
Oc1ccccc1/C=N/Nc1ncc(Br)cn1,-3.0%,-1.4,9.9%,-19.8
CC1(C)CC(=O)C(C=Nc2cccnc2)=C(O)C1,-0.8%,6.3,-0.3%,-12.9
O=C1C2CCCCN2C(=O)N1CCCCN1CCN(c2ccccc2Oc2ccccc2)CC1 (configuration not stated),-1.6%,-22.0,3.4%,-104.2*
Cc1ncc2c(c1CNC(=O)/C=C/c1cccs1)CCN(C(=O)c1c(C)noc1C)C2,-3.2%,.,.,.
CSCC[C@H](N)C(=O)N1CCC(C(=O)N[C@@H](C)C(=O)NCc2ccc(F)cc2)CC1,-2.7%,31.3*,0.1%,4.7
CCc1cc2cccc(C)c2nc1SCC(=O)N1CCN(C(=O)c2ccco2)CC1,-2.4%,40.6*,0.4%,70.3
Cc1ccc2c(c1)-c1onc(C(=O)N3CCN(c4cc(C)ccc4C)CC3)c1CO2,-3.1%,3.1,-1.3%,.
COc1ccc(-c2nc3ccccc3s2)cc1,-10.7%,1.9,3.6%,23.8
c1ccc(CN2CCC(N3CCN(Cc4ccc5c(c4)OCO5)CC3)CC2)cc1,-1.4%,-10.2,-0.2%,-11.0
Nc1nnc(SCC(=O)OCC(=O)c2ccccc2Br)s1,2.4%,-26.6,5.0%,-58.4*
COc1ccc(-c2c(O)c3cc(O)cc(O)c3oc2=O)cc1,-3.3%,.,.,.
CC1(C)Oc2ccc3ccc(=O)oc3c2C(/C=N/O)=C1Cl,-3.4%,0.8,-0.2%[9.22 µM],6.6
Nc1c(C(=O)Nc2ccccc2)sc2nc3c(c(-c4ccco4)c12)CCC3,-1.0%,6.9,4.2%,-60.5*
COc1cc2ncc3c(-c4ccccc4)nn(-c4ccc(C)cc4)c3c2cc1OC,-4.1%,19.9,4.6%,.
Cc1cccc(C(=O)NC2CC3CCCC(C2)N3Cc2ccccc2)c1 (configuration not stated),-3.7%,-29.7,-0.6%[9.22 µM],-111.6*
SMILES,Glioma ERSR ind,DRD3 agonist,Nrf2 ARE act,DRD3 antagonist
Oc1ccc(Cl)cc1CNc1ccc(Br)cn1,?,-4.3,8.3%,-18.7
COc1ccccc1NC(C)C(=O)c1c[nH]c2ccccc12 (configuration not stated),0.5%,.,.,.
CC(/C=C/c1ccco1)=N/NC(=O)c1ccccc1Cl,11.2%,-3.9,?,?
CC1(C)CC(=O)C(C=Nc2ccc(O)c(N=CC3=C(O)CC(C)(C)CC3=O)c2)=C(O)C1,0.4%,8.6,7.1%,4.3
CCCCCC(=O)Nc1cccc(C2=NOC3(C2)C[C@@H](C(N)=O)N(C(=O)Cc2ccc([N+](=O)[O-])cc2)C3)c1 (some centres not stated),-1.6%,1.9,0.4%,-55.9*
O=C(COc1ccccc1)Nc1nc2c(s1)CCCC2,4.1%,-13.2,15.4%,-77.4*
O=C(CN1C(=O)COc2ccc(S(=O)(=O)N3CCOCC3)cc21)Nc1ccc(F)c(Cl)c1,-3.0%,-17.0,4.3%,.
Cc1cc(C2CCCCC2)n(O)c(=O)c1,-1.1%,45.7*!,4.7%,44.7
COc1ccc(Oc2ccc(/C=C/C(=O)c3cccc(OC)c3)cc2[N+](=O)[O-])cc1,-5.0%,-20.9,-0.5%,-56.1*
